# Measured values published in PubChem BioAssay.
# Calls of active or inactive are those of the source.
# Tested on: wheat germ agglutinin (Triticum aestivum), Alexa647-labelled
# Experiment: wheat germ agglutinin binders on compound microarrays, profiling panel, artefact control for SMM control-protein annotation, biochemical, small-molecule microarray, 635/667 nm fluorescence (AID 1140);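 note: score merges 667 nm feature emission with signal to noise over triplicate slides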
# Settings: WGA-A647 binding, 635 nm fluorescence, higher = more signal
row,SMILES,composite z-score
1,CCCCCN1CC=CC23O[C@@H]4/C=C\CCCOC(=O)C4[C@H]2C(=O)N(CCO)[C@@H]3C1=O (stereo not given in full),0.759
2,CN1C2C=C(c3ccc(CO)cc3)C(C3C(=O)N(C(N)=O)C(=O)C32)C1C1CC1 (stereo not given),0.239
3,Cc1ccc(S(=O)(=O)N2[C@@H](c3ccccc3)C(C(=O)O)=C[C@H]2C(C)(C)C)cc1,1.31
4,C=C(C(=O)CC[C@@H](OC(=O)c1ccccc1-c1ccccc1C(=O)O)c1ccc(CO)o1)C(C)C,0.707
5,COC(=O)[C@@]1(Cc2ccc(F)cc2)[C@@H]2C(=CC(=O)[C@H]2CC(=O)C(=O)N2CCCC2)CN1C(=O)c1ccccc1,1.23
6,COC(=O)C(CC#Cc1ccc2c(c1)[C@]1(C(=O)N2)[C@H](C(=O)N2CCCCCCC2)[C@H]2C(=O)O[C@H](c3ccccc3)[C@H](c3ccccc3)N2[C@@H]1c1ccc(OCCO)cc1)C(=O)OC,1.77
7,C=CC[C@H](OC(=O)Nc1ccc(SC)cc1)c1ccc(O)c(F)c1,0.541
8,Cc1cccc([C@H]2C[C@H]3C(Br)=C[C@@]2(CO)C(=O)[C@]32CO2)c1,-0.549
9,C=C(CCCC)C(=O)CC[C@H](OC(=O)c1ccccc1-c1ccccc1C(=O)O)c1cccc(OCCO)c1,-0.373

# Molecular target: Luciferin 4-monooxygenase (Photinus pyralis) (UniProt P08659)
# Experiment: firefly luciferase enzyme inhibitors, primary screen, biochemical, luminescence, purified enzyme, 2006 set (AID 1141);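 note: cell-free assay with purified firefly luciferase at 100 ng per well in PBS; test concentration not given here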
# Settings: SteadyGlo luminescence, 30 min, higher = more signal, called active from +8 up or from −8 down
# Chain of Luciferin 4-monooxygenase (Photinus pyralis) (P08659 whole entry, looked up): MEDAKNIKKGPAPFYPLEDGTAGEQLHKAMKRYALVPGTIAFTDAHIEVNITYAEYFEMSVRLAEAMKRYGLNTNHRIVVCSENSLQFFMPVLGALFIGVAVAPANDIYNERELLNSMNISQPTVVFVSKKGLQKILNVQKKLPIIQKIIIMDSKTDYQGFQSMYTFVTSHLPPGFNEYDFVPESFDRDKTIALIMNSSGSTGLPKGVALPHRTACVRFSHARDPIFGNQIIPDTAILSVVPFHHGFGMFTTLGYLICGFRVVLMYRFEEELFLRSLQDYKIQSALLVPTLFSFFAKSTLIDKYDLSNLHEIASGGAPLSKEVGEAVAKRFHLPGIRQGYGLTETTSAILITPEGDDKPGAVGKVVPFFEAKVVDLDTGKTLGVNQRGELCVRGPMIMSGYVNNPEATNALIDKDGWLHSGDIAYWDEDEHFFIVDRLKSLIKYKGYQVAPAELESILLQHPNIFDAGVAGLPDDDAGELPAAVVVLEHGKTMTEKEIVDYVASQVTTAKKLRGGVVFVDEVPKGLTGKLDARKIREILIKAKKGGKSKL
row,SMILES,z-score
1,CCOC(=O)C1=CC[C@@H](c2ccccc2)N(S(=O)(=O)c2ccc(C)cc2)[C@@H]1C#N,-0.323 (inactive)
2,C=CCN1C(=O)[C@]2(O[C@H](CCO)[C@@H]([Si](C)(C)c3ccc(OC)cc3)[C@@H]2C)c2cc(N3C(=O)c4ccccc4Oc4ccccc43)ccc21,0.368 (inactive)
3,C=CCOC(=O)[C@H]1[C@@H]2C(=O)O[C@@H](c3ccccc3)[C@@H](c3ccccc3)N2[C@@H](c2ccc(OCCOC(=O)[C@H]3C[C@H]4C(=O)NCC(=O)N4[C@H]3c3ccc(O)cc3)cc2)[C@]12C(=O)Nc1ccccc12,0.207 (inactive)
4,C=CCOC(=O)[C@H]1[C@@H]2C(=O)O[C@@H](c3ccccc3)[C@@H](c3ccccc3)N2[C@@H](c2ccc(OCCOC(=O)[C@@H]3C[C@@H]4C(=O)N[C@@H](Cc5ccccc5)C(=O)N4[C@@H]3c3ccc(O)cc3)cc2)[C@]12C(=O)Nc1ccc(I)cc12,-0.409 (inactive)
5,CC(C)[Si](C#Cc1ccccc1)(O[C@H](c1ccccc1)c1cn(Cc2ccccc2)nn1)C(C)C,-1.3 (inactive)
6,O=C(NCCN1CCOCC1)[C@@H]1c2ccccc2C(=O)N(CC23CC4CC(CC(C4)C2)C3)[C@H]1c1ccc(CO)cc1,0.733 (inactive)
7,O=C1O[C@@H](c2ccccc2)[C@@H](c2ccccc2)N2[C@@H](c3ccccc3OCCO)[C@]3(C(=O)Nc4ccc(C#CC5(O)CCCCCC5)cc43)[C@@H](C(=O)N3CCCCCCC3)[C@H]12,-0.37 (inactive)
8,CCOC(=O)C[C@H]1[C@H](OC(=O)c2ccc(-c3ccccc3)cc2)[C@@H](NC(=O)C2CCCCC2)c2cc(OCCCO)ccc2N1C(=O)Cc1ccc(OC)cc1,0.347 (inactive)
9,C=CCC(OC(C)=O)[C@@H]1[C@@H](N(Cc2cccc3ccccc23)C(=O)c2ccc(C)cc2)c2cc(OCCCO)ccc2N1C(=O)Cc1ccc2ccccc2c1 (stereo not given in full),-0.667 (inactive)
10,COC(=O)C1(CC(C)C)C=C2C(=C(C)C(=O)C2C)CN1 (stereo not given),1.98 (inactive)
11,COC(=O)[C@@]1(Cc2ccc(F)cc2)[C@H]2c3cc(C(=O)N4CCCC4)n(C[C@H](O)CO)c3C[C@H]2CN1C(=O)c1ccccc1,2.19 (inactive)
12,COC(=O)C(CC#Cc1ccc2c(c1)[C@]1(C(=O)N2)[C@H](C(=O)NC[C@H](O)c2ccccc2)[C@H]2C(=O)O[C@H](c3ccccc3)[C@H](c3ccccc3)N2[C@@H]1c1ccc(O)cc1)C(=O)OC,-0.168 (inactive)
13,CC(C)c1ccc(NN2C(C(O)C3CCCCC3)C=CC3C(=O)N(c4ccccc4)C(=O)C32)cc1 (stereo not given),-1.36 (inactive)
14,CN(C)C(=O)[C@]1(CCS(=O)(=O)c2ccccc2)N=C(c2ccc(OCCCO)cc2)O[C@@H]1c1ccccc1CN=[N+]=[N-],-0.345 (inactive)
15,COc1ccc(C(=O)Nc2cccc(CN3C(=O)[C@]4(O[C@H](CC(=O)N(CCO)Cc5ccccc5)[C@@H]([Si](C)(C)c5ccc(OC)cc5)[C@@H]4C)c4ccccc43)c2)cc1,-0.881 (inactive)
16,C=CCNC(=O)[C@@H]1[C@H]2C(=O)O[C@H](c3ccccc3)[C@H](c3ccccc3)N2[C@H](c2ccc(O)cc2)[C@@]12C(=O)N(C(=O)OCCOC)c1ccc(C#CCC(C(=O)OC)C(=O)OC)cc12,0.367 (inactive)
